Screens as filed in PubChem.
Only a selection was taken, and hits are over-represented in it overall.
Pf Dd2 inh: Plasmodium falciparum Dd2 growth inhibition. P. falciparum Dd2 growth, SYBR Green, 72 h. 120,000 compounds, 4.3% hits. AID 1347417. Potency, µM (highest dose often 28.9 µM), inactives show top-dose activity, negative = inhibition, hits mostly inhibitors; active = well fitted inhibition curve with a large enough effect;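 note: plate controls were DMSO vehicle for no effect and reference drug for full effect; nearly all actives have a fitted effect of over 65% in size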
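Readout: SYBR Green fluorescence, 485 nm excitation, 535 nm emission, after ~16 h lysis at 37C. Before that, Dd2-infected red cells (2.5% hematocrit) grew 72 h with compound, 29 uM top final concentration.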
The depositor's hits bear a star; i = inactive; ! = a repeat was not active; [ ] = remark or other dose. Potency is the fitted concentration of half-maximal effect.

SMILES	Pf Dd2 inh
COCCN1CCNc2nc(COc3ccccc3OC(F)(F)F)n(Cc3ccccc3)c2C1=O	i
CCNC(=O)CN1CCCC(CNC(=O)c2cccc(C(F)(F)F)c2)C1 (configuration not stated)	-19%
O=C(NCc1ccco1)c1cccc2c1CCN2C(=O)Nc1ccc(F)cc1	-2%
COc1cc(C(=O)NC2CCN(c3cc(-c4ccc(F)cc4)[nH]n3)C2)cc(OC)c1OC (configuration not stated)	i
CCOc1nccnc1NC1CCN(C(=O)c2ccnn2CC)CC1	21%[5.79 µM]
O=C(Nc1cc(-c2nc3cc(Cl)ccc3o2)ccc1Cl)c1cc([N+](=O)[O-])ccc1N1CCOCC1	6%
O=C(CCCn1cncn1)N1CCCC(CCc2ccccc2C(F)(F)F)C1 (configuration not stated)	-4%
Cc1cccc(C(=O)N2CCCCCCNC(=O)[C@@H]3C[C@@H](c4nc(-c5cnccn5)no4)C[C@@H]32)c1	i
Cc1ccccc1-c1ccnc(-c2nnc(C)n2Cc2ccncc2)c1	i
COc1ccc(-c2cn3cccnc3n2)cc1NC(=O)c1cc(C)cc(C)c1	13µM*
CC1=C(C(=O)Nc2ccc(Cl)cc2)C(c2ccccc2F)n2nc(SCc3cccc(Cl)c3)nc2N1 (configuration not stated)	36%
CN(C)CCNC(=O)c1nc(-c2ccc(N3CCN(C)CC3)cc2)cc2c1ccn2C	11µM*
Cc1nnc(NC(=O)NC2CCN(Cc3ccccc3)CC2)s1	-16%
c1cc(-c2nc3c(c(NCc4cn5c(n4)SCC5)n2)CCNCC3)ccn1	-3%
CC(=O)N1CC2(CCN(Cc3ccc(Cl)cc3)CC2)Cc2ccccc21	-21%
COc1ccc(CCc2nc3nccc(-c4cccc(OC)c4)n3n2)cc1	i
CC1=NS(=O)(=O)N(Cc2cccc(Cl)c2)C=C1C(=O)O	i
COc1ncc(-c2nc(-c3c(C)noc3C)cc3c2cc(C)n3CCN(C)C)cn1	14µM*
CCOc1cc(=O)n2c(c1C(=O)N1CCOCC1)CCCCC2	i
CCc1ccc(NC(=O)c2cc(S(=O)(=O)N3CCCCC3)c[nH]2)cc1	10%
CCCC1(C2CCN(C(=O)CCCn3cncn3)CC2)NC(=O)NC1=O (configuration not stated)	-17%
c1cnc2[nH]cc(-c3nc4ccncc4[nH]3)c2c1	10µM*!
CC1=C[C@@H](CN2CCC(O)CC2)[C@H](C(C)C)C[C@H]1Cc1nnc(C(C)(C)C)o1	10µM*
O=C(O)c1ccc(-c2nc3ccncc3[nH]2)cc1	1.3µM*!
CC1Oc2ccc(NC(=O)C3CCCC3)cc2CN(Cc2ccccc2F)C1=O (configuration not stated)	i
SMILES	Pf Dd2 inh
Cn1nccc1CCC(=O)N[C@@H]1COCC[C@H]1Oc1ccc(CO)cc1	-9%
COCC1CCCN(C(=O)c2ccc(-c3c(OC)cc(C)cc3OC)nc2)C1 (configuration not stated)	-5%
CN(C)C(=O)C1CCc2nnc(C3CCN(C(=O)Nc4ccc(Cl)cc4)CC3)n21 (configuration not stated)	22%
O=C(CSc1nncn2c1cc1occc12)Nc1ccc(F)c(Cl)c1	-30%
COc1ccc(CN2C(=O)[C@@H]3C[C@@H](CN3Cc3ccccc3)Oc3ccccc32)cc1	-51%[44.1 µM]
Cc1ccc(CNC(=O)c2c(Nc3c(C)cccc3C)sc(C(=O)c3ccccc3)c2N)cc1	-4%
CO[C@H]1[C@H](NC(=O)c2cn(C)c3ccccc23)c2ccccc2C12CCNCC2	-21%
Cc1ccc(CN2C[C@@H]3C(=O)N(CCCN4CCCC4=O)C(=O)[C@@H]3C2)cc1C	-7%
CCc1ccc(OCC2c3cc(OC)c(OC)cc3CCN2C(=O)c2ccc(S(=O)(=O)N3CCCC3)cc2)cc1 (configuration not stated)	11µM*
CN(Cc1cnccn1)C(=O)c1cc(COc2ccc3c(c2)OCO3)[nH]n1	-2%
O=C(NCCc1ccc(Cl)cc1)c1ccc(Nc2nc3ccccc3n3nnnc23)cc1	-27%
Cc1ccc(-c2ccc(CCC(=O)N[C@@H]3CCOC[C@H]3OCC(=O)O)o2)cc1	-2%
COCCNC(=O)c1cc(C2CC2)nc2c1c(C1CCCN1)nn2C (configuration not stated)	-5%
O=C1CC(c2ccccc2)N(C(=O)C2CC2)CCCNCCN1 (configuration not stated)	29%
CCOc1ccccc1NC(=O)Cn1c(=O)n(Cc2ccco2)c(=O)c2cccnc21	11µM*
Cc1ccc(N(CC(=O)Nc2ccc(C)c(F)c2)S(=O)(=O)c2c(C)n[nH]c2C)cc1	8.9µM*
CC(O)C1CN(C(=O)OC(C)(C)C)CCN1 (configuration not stated)	0%[44.1 µM]
COc1ccc(S(N)(=O)=O)cc1C(=O)N1CCC2(CCCN(C)C2=O)C1 (configuration not stated)	1%
COCc1cc(=O)n(CC(=O)Nc2ccc(F)c(Cl)c2)c(N2CCOCC2)n1	i
COCC1(CNCc2cnn(C)c2)C[C@@H](O)[C@@H](O)C1 (some centres not stated)	0%[44.1 µM]
Cc1ccc2nc(C3CCN(Cc4ccccc4)CC3)[nH]c(=O)c2c1	-5%
COCCN(CCOC)CC[C@@H]1CC[C@H](O)[C@@H](C(=O)N2CCOCC2)O1	4%[44.1 µM]
CCCN1CCCC12Cc1ccccc1CN(C(=O)CCNC(C)=O)C2 (configuration not stated)	-9%
CC(C)NC(=O)N(C1CCOCC1)C1CN(C(=O)c2ccnn2C)C1	12%
CCc1ccccc1NC(=O)c1cc(S(=O)(=O)NC2CCCC2)ccc1F	-1%
SMILES	Pf Dd2 inh
Cc1cc(Cl)ccc1-c1ccccc1CN	8.9µM*
CN(C)C[C@@H]1CN(c2ncccn2)C[C@H]1N	i
CCC(=O)NCCc1nc2cc(NC(=O)c3cccc(Br)c3)ccc2n1C	-19%
CC(=O)C1=C(c2ccc(Cl)c(Cl)c2)N(C(C)=O)n2c(C)nnc2S1	2.8µM*
CC(=O)NCCc1ncc(C)n1C1CCCC1	-3%
Nc1c(C(=O)NCc2ccc(Cl)cc2Cl)nnn1Cc1ccc(Br)cc1	i
CCc1ccc(N2CC(c3noc(-c4ccc(OC)c(F)c4)n3)CC2=O)cc1 (configuration not stated)	9%
Cc1nnnn1CCC(=O)N1CCCC(c2nnc(Cn3ccnc3)n2C)C1 (configuration not stated)	-1%
Cc1[nH]c(=O)[nH]c(=O)c1CC(=O)N1C[C@@H](C(=O)O)[C@H](c2ccccc2)C1	-3%
COc1ccc(CN2CCNC(=O)C2CC(=O)N(C)Cc2cccnc2)c(F)c1 (configuration not stated)	-4%
C[C@]1(CO)[C@H]2Cc3sc(-c4ccccc4)nc3[C@@H](CC(=O)N3CCOCC3)[C@]2(C)CC[C@H]1O	i
CCOc1ccc(-c2cc(OC(=O)c3ccc(OC)cc3)c3c(C)oc(C)c3c(=O)c2)cc1	10µM*
CCCCS(=O)(=O)N1CCC(c2nnc(Cn3cncn3)n2C)CC1	8%
COc1cccc(S(=O)(=O)N2CCCCCCNC(=O)[C@@H]3CCCC[C@@H]32)c1	-25%
Cc1cc(C)cc(Nc2cc(C(=O)NCCCN(C)C3CCCCC3)c3ccccc3n2)c1	6.3µM*
COc1ccc(C2(c3nc(C4CC(=O)N(C5CCCCC5)C4)no3)CC2)cc1 (configuration not stated)	11µM*
Cc1ncsc1CN1C(=O)CO[C@H](c2ccc(NC(=O)c3cccc(C#N)c3)cc2)[C@H]1CO	i
CCOc1ccc(C(=O)N2CCC3(CC2)NC(=O)N(Cc2ccc(F)cc2)C3=O)cc1	i
CN(C)c1nccnc1OC1CCN(C(=O)c2ccn[nH]2)C1 (configuration not stated)	-12%
COCCn1cnc2ccc(OCc3ccc(Cl)cc3)nc2c1=O	11µM*
Cn1cc2c3c(cccc31)CN(C(=O)CC(C)(C)C)CC2	13%
